Test results from the supplement of paper PMC10849652.
The full data set covers some 8,800 targets. This sample favours those with a hit. About 0.5% of all pairs of compound and target were hits. Values without a mark were called inactive.

Tests used:
Assay in all cases: log2 fold change, soluble protein after heating vs DMSO (PISA); higher = thermal stabilisation; K562 lysate, 10 uM; active = over 0.2 and 3.5 SD of the protein, either way, in both replicates (recomputed)
lapatinib = compound: CS(=O)(=O)CCNCc1ccc(-c2ccc3ncnc(Nc4ccc(OCc5cccc(F)c5)c(Cl)c4)c3c2)o1 [lapatinib]
In short: (§1)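 The values are log-two fold changes in thermal stability compared with solvent controls and come from duplicates. They were obtained by TMTpro 16plex LC-MS/MS, with channel sums equalised, on the supernatant after 21,000xg for 90 min. That supernatant came from crude K562 extract at 1 mg/mL protein treated with 10 μM compound for 30 min, heated for 3 min across 48°C-58°C, pooled and brought to 0.5% NP-40 at 4°C.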

pictilisib = compound: CS(=O)(=O)N1CCN(Cc2cc3nc(-c4cccc5[nH]ncc45)nc(N4CCOCC4)c3s2)CC1 [pictilisib]
In short: as §1

crizotinib = compound: C[C@@H](Oc1cc(-c2cnn(C3CCNCC3)c2)cnc1N)c1c(Cl)ccc(F)c1Cl [crizotinib]
In short: as §1

[1] = compound: C[C@H](C1=CC=C(C=C1)C(=O)NC2=C3C=CNC3=NC=C2)N
In short: as §1

duvelisib = compound: C[C@H](Nc1ncnc2nc[nH]c12)c1cc2cccc(Cl)c2c(=O)n1-c1ccccc1 [duvelisib]
In short: as §1

gandotinib = compound: Cc1cc(Nc2cc(CN3CCOCC3)c3nc(C)c(Cc4ccc(Cl)cc4F)n3n2)n[nH]1 [gandotinib]
In short: as §1

tozasertib = compound: Cc1cc(Nc2cc(N3CCN(C)CC3)nc(Sc3ccc(NC(=O)C4CC4)cc3)n2)n[nH]1 [tozasertib]
In short: as §1

doramapimod = compound: Cc1ccc(-n2nc(C(C)(C)C)cc2NC(=O)Nc2ccc(OCCN3CCOCC3)c3ccccc23)cc1 [doramapimod]
In short: as §1

bafetinib = compound: Cc1ccc(NC(=O)c2ccc(CN3CC[C@H](N(C)C)C3)c(C(F)(F)F)c2)cc1Nc1nccc(-c2cncnc2)n1 [bafetinib]
In short: as §1

[2] = compound: Cc1cccc(CC(=O)N2CCc3c2ccc(-c2cn(C)c4ncnc(N)c24)c3F)n1
In short: as §1

nilotinib = compound: Cc1cn(-c2cc(NC(=O)c3ccc(C)c(Nc4nccc(-c5cccnc5)n4)c3)cc(C(F)(F)F)c2)cn1 [nilotinib]
In short: as §1

[3] = compound: Cc1nc(Nc2n[nH]c3c2CN(C(=O)N[C@H](CN(C)C)c2ccccc2)C3(C)C)c2sccc2n1
In short: as §1

dasatinib = compound: Cc1nc(Nc2ncc(C(=O)Nc3c(C)cccc3Cl)s2)cc(N2CCN(CCO)CC2)n1 [dasatinib]
In short: as §1

[4] = compound: Cc1ncc(-c2ccnc(Nc3ccc(S(C)(=O)=O)cc3)n2)n1C(C)C
In short: as §1

[5] = compound: Cn1cc(-c2ccc3c(c2)CCN3C(=O)Cc2cccc(C(F)(F)F)c2)c2c(N)ncnc21
In short: as §1

quisinostat = compound: Cn1cc(CNCC2CCN(c3ncc(C(=O)NO)cn3)CC2)c2ccccc21 [quisinostat]
In short: as §1

tipifarnib = compound: Cn1cncc1[C@@](N)(c1ccc(Cl)cc1)c1ccc2c(c1)c(-c1cccc(Cl)c1)cc(=O)n2C [tipifarnib]
In short: as §1

[6] = compound: NC(=O)Nc1cc(-c2cccc(F)c2)sc1C(=O)N[C@H]1CCCNC1
In short: as §1

[7] = compound: NC(=O)c1cnc(N[C@@H]2CCCC[C@@H]2N)nc1Nc1cccc(-n2nccn2)c1
In short: as §1

[8] = compound: NC1(c2ccc(-c3nc4ccn5c(=O)[nH]nc5c4cc3-c3ccccc3)cc2)CCC1
In short: as §1

Chain of UniProt Q6ICG6 (Q6ICG6 whole entry, looked up): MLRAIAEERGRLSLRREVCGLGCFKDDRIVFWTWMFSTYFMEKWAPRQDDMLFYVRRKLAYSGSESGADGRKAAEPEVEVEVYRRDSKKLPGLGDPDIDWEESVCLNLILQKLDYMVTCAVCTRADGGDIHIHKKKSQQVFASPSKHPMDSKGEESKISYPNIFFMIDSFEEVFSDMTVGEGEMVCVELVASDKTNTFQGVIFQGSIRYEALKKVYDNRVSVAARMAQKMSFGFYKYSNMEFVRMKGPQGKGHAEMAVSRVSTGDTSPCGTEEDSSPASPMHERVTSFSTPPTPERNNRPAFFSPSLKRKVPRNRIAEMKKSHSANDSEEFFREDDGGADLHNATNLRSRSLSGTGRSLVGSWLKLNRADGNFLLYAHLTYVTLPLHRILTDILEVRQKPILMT
Chain of UniProt Q9NPR9 (Q9NPR9 whole entry, looked up): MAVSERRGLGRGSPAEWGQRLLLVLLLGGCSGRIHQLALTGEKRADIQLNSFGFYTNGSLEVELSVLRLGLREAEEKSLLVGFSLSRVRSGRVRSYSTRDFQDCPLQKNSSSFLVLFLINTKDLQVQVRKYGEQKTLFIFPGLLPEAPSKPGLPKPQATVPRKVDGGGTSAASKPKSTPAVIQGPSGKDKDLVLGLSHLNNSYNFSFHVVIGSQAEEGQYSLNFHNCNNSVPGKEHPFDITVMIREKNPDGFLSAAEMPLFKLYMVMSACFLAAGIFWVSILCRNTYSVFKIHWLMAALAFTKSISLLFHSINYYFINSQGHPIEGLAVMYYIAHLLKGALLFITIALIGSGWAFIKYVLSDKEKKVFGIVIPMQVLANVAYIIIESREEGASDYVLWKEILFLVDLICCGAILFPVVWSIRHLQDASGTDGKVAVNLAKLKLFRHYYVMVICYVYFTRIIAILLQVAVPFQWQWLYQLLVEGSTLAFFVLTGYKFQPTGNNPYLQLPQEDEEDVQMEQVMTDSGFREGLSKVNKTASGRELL
Chain of UniProt O15379 (O15379 whole entry, looked up): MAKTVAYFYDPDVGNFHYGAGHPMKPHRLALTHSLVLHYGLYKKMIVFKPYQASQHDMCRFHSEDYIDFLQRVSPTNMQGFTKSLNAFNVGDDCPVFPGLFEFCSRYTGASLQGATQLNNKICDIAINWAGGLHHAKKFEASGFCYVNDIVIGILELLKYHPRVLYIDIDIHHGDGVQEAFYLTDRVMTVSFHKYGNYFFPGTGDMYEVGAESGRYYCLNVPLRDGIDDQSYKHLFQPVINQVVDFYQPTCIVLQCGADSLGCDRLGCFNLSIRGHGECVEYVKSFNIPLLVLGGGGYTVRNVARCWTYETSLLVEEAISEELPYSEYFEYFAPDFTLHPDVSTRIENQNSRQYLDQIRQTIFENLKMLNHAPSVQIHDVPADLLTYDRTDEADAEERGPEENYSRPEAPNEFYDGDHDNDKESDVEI
Chain of UniProt P49915 (P49915 whole entry, looked up): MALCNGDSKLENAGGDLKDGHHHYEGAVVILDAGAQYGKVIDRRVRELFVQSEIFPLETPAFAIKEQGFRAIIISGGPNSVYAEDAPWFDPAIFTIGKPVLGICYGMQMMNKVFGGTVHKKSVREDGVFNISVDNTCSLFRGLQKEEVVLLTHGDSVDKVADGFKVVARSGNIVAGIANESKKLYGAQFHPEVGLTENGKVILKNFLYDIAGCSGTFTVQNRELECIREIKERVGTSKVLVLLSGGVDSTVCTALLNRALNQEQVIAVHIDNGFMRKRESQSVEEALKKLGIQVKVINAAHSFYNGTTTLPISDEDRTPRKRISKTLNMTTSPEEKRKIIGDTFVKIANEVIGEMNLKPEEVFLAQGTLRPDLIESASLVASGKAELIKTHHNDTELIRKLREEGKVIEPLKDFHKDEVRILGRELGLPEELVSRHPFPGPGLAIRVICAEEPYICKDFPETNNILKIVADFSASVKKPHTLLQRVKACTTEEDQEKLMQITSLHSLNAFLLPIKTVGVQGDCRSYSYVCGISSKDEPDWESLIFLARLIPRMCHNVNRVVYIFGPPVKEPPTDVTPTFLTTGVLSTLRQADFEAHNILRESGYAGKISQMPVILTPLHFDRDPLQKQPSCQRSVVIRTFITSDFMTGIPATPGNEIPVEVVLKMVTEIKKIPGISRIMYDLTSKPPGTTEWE
Chain of UniProt Q03013 (Q03013 whole entry, looked up): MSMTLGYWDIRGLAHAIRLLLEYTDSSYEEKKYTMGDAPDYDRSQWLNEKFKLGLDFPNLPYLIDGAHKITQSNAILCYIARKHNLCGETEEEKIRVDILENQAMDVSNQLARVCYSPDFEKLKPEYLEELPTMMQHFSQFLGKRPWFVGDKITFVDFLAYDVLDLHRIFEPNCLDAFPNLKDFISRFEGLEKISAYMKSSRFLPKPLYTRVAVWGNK
Chain of UniProt P50053 (P50053 whole entry, looked up): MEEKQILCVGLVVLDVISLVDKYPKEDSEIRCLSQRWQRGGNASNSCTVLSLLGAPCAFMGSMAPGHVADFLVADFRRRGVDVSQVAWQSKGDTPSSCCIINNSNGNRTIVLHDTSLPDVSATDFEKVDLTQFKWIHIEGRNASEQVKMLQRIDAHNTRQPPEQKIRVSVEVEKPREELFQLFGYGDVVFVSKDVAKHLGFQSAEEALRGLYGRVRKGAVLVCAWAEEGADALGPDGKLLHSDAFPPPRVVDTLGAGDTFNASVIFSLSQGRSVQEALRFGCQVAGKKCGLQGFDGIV
Chain of UniProt Q96SY0 (Q96SY0 whole entry, looked up): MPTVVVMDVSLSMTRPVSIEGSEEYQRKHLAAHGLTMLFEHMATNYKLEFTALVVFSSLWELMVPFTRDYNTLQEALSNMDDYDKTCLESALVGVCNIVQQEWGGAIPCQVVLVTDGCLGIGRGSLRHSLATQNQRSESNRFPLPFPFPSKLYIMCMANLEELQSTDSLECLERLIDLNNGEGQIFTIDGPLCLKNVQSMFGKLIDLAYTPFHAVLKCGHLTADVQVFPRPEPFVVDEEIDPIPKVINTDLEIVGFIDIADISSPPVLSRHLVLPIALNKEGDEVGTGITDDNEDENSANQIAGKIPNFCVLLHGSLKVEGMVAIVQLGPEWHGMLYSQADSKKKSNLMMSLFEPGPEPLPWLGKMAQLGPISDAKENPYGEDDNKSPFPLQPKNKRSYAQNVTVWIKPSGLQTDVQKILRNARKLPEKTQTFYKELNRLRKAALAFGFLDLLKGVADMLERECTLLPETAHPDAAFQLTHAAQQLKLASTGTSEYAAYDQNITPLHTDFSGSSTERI
Chain of UniProt Q9BXW7 (Q9BXW7 whole entry, looked up): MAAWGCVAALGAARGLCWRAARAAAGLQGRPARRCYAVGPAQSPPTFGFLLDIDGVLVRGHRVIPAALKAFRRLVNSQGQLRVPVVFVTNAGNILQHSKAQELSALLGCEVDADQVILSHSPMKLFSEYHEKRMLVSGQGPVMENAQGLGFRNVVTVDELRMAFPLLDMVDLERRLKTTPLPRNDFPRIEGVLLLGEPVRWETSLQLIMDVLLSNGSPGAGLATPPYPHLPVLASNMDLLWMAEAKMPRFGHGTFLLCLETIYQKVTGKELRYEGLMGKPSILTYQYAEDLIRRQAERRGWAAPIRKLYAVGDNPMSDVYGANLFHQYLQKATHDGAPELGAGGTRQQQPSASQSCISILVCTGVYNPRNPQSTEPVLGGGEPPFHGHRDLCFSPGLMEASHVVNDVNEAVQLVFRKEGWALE
Chain of UniProt Q92759 (Q92759 whole entry, looked up): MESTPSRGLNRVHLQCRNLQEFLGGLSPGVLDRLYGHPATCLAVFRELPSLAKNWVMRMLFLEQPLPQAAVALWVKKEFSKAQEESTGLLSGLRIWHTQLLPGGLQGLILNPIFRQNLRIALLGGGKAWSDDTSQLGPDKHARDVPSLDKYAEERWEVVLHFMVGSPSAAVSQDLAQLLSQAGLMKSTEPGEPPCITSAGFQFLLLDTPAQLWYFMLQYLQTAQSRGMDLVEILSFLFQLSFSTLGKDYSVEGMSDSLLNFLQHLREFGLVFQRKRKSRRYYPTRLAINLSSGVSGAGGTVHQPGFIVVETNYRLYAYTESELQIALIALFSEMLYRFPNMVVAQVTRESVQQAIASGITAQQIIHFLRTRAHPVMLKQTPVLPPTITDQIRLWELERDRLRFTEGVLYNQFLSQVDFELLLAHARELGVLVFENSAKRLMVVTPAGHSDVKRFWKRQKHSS
Chain of UniProt P52655 (P52655 whole entry, looked up): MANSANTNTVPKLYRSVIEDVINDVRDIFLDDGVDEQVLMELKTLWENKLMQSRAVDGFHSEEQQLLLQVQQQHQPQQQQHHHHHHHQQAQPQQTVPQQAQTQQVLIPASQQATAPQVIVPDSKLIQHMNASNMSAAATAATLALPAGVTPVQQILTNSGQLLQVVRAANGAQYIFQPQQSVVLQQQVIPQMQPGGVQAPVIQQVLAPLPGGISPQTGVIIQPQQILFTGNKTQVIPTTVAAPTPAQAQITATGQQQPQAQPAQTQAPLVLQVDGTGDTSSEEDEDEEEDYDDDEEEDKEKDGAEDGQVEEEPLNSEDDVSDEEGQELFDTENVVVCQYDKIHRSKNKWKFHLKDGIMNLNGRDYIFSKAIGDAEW
Chain of UniProt Q01581 (Q01581 whole entry, looked up): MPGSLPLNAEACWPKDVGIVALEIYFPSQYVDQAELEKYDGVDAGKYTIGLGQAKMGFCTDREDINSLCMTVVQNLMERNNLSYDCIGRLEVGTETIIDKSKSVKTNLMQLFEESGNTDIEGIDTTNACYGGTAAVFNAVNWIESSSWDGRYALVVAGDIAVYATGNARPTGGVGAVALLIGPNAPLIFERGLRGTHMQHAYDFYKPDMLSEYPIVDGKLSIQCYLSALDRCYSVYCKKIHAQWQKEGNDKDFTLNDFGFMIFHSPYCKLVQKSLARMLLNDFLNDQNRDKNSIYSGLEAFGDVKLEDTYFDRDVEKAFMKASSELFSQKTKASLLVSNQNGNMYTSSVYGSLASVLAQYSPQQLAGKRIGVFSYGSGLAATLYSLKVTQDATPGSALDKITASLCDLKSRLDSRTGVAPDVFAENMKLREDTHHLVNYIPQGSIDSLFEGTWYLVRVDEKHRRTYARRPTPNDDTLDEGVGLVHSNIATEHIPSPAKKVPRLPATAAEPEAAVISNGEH

Target | log2 fold change (lapatinib) | log2 fold change (pictilisib) | log2 fold change (crizotinib) | log2 fold change [1] | log2 fold change (duvelisib) | log2 fold change (gandotinib) | log2 fold change (tozasertib) | log2 fold change (doramapimod) | log2 fold change (bafetinib) | log2 fold change [2] | log2 fold change (nilotinib) | log2 fold change [3] | log2 fold change (dasatinib) | log2 fold change [4] | log2 fold change [5] | log2 fold change (quisinostat) | log2 fold change (tipifarnib) | log2 fold change [6] | log2 fold change [7] | log2 fold change [8]
GTF2H4 (UniProt Q92759) | -0.026 | 0.027 | -0.025 | 0.061 | -0.01 | -0.14 | 0.031 | 0 | -0.039 | 0.038 | 0.006 | 0.021 | 0.003 | 0.019 | -0.011 | -0.029 | -0.008 | 0.07 | 0.04 | -0.08
GTF2A1 (UniProt P52655) | 0.034 | 0.011 | 0.055 | 0.327 (active) | 0.009 | -0.141 | 0.064 | 0.028 | 0.026 | -0.111 | 0.024 | -0.047 | 0.022 | 0.095 | 0.046 | -0.039 | 0.021 | -0.04 | 0.007 | -0.012
GMPS (UniProt P49915) | -0.008 | -0.014 | 0.007 | 0.115 | 0.006 | -0.071 | -0.001 | -0.036 | -0.012 | -0.032 | -0.006 | -0.019 | -0.016 | 0 | 0 | 0.041 | -0.008 | 0.001 | 0.001 | 0.009
GPR108 (UniProt Q9NPR9) | 0.022 | 0.03 | -0.01 | -0.121 | -0.043 | 0.237 (active) | 0.024 | 0.04 | 0.044 | -0.043 | 0.044 | 0.033 | -0.035 | 0.011 | -0.057 | -0.063 | -0.088 | -0.013 | 0.046 | -0.002
GSTM4 (UniProt Q03013) | -0.091 | 0.073 | -0.006 | -0.118 | -0.034 | 0.011 | -0.12 | 0.076 | 0.029 | 0.051 | -0.163 | 0.019 | -0.047 | 0.054 | 0.118 | 0.163 | 0.008 | -0.003 | 0.024 | -0.032
HMGCS1 (UniProt Q01581) | 0.077 | 0.018 | 0.001 | -0.031 | 0.003 | 0.006 | -0.006 | 0.036 | 0.013 | -0.004 | 0.003 | -0.015 | 0.02 | 0.012 | -0.005 | -0.007 | 0.001 | -0.016 | -0.008 | -0.018
IARS2 (UniProt Q9NSE4) | -0.023 | -0.013 | -0.01 | 0.19 | -0.007 | -0.057 | 0.02 | 0.011 | -0.002 | -0.049 | 0.016 | -0.007 | -0.021 | 0.026 | 0 | 0.022 | 0.006 | 0.021 | 0.02 | -0.004
HDAC3 (UniProt O15379) | 0.02 | 0.008 | 0.015 | 0.076 | -0.067 | -0.015 | 0.054 | -0.024 | -0.005 | -0.045 | -0.079 | -0.019 | 0.04 | -0.026 | 0.007 | -0.004 | -0.102 | 0.038 | -0.004 | -0.049
HLTF (UniProt Q14527) | 0.045 | 0.061 | -0.019 | -0.063 | -0.05 | -0.021 | 0.004 | -0.007 | -0.087 | 0.035 | -0.039 | 0.004 | -0.041 | -0.051 | 0.05 | 0.021 | -0.148 | 0.102 | 0.055 | -0.085
KIAA0930 isoform 2 (UniProt Q6ICG6) | -0.068 | 0.016 | -0.067 | -0.121 | -0.037 | 0.055 | -0.015 | 0.055 | -0.051 | 0.191 | -0.041 | 0.05 | 0.202 | -0.109 | -0.021 | 0.03 | -0.037 | -0.026 | -0.047 | –
HDHD5 (UniProt Q9BXW7) | 0.011 | 0.012 | -0.017 | -0.147 | 0.058 | -0.005 | 0.059 | 0.131 | 0.033 | 0.116 | 0.157 | -0.081 | 0.023 | -0.052 | -0.042 | -0.026 | -0.008 | 0.028 | -0.014 | -0.036
INF2 (UniProt Q27J81) | 0.024 | -0.019 | -0.043 | 0.002 | -0.051 | -0.001 | 0.04 | 0.049 | -0.068 | 0.128 | -0.08 | 0.055 | 0.032 | 0.034 | -0.013 | -0.051 | -0.079 | 0.023 | 0.005 | -0.035
GTF3C5 isoform 3 (UniProt Q9Y5Q8) | -0.009 | -0.01 | -0.047 | -0.014 | -0.02 | -0.002 | -0.012 | 0.063 | -0.047 | 0.02 | 0.023 | -0.023 | -0.017 | -0.018 | 0.019 | -0.063 | -0.004 | 0.05 | -0.006 | 0.005
KHK isoform 2 (UniProt P50053) | -0.066 | -0.015 | -0.032 | 0.248 (active) | 0 | -0.058 | 0.018 | 0.031 | 0.001 | -0.163 | -0.004 | 0.035 | -0.075 | -0.02 | -0.035 | -0.021 | -0.043 | -0.019 | -0.018 | -0.023
INTS14 (UniProt Q96SY0) | 0 | 0.016 | 0.005 | 0.038 | 0.012 | -0.035 | -0.011 | -0.012 | 0.009 | -0.027 | 0.024 | 0.023 | -0.038 | -0.023 | -0.004 | -0.018 | -0.004 | -0.01 | -0.026 | -0.011
GTF2I (UniProt P78347) | -0.005 | -0.011 | -0.039 | -0.01 | 0.016 | -0.086 | -0.004 | 0.018 | -0.066 | 0.027 | 0.001 | 0.002 | -0.042 | -0.011 | 0.035 | -0.006 | -0.008 | 0.034 | 0 | -0.014
